Screening data: PubChem BioAssay, several laboratories
Sampled rows, rich in hits. Any-hit rate of the full collection: about 32%.
PostGolgi yeast = growth inhibition of a yeast mutant, post-Golgi transport screen | post-Golgi transport phenotypic cell assay | 0.9% of 98,000 active | AID 739 | inhibition, % at 10 µM;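 further: yeast cells grown in 1536-well plates; yeast grown about 18 h at 30C before absorbance read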
CYP2C9 act = increases human cytochrome P450 2C9 activity. recombinant CYP2C9, luciferin-H conversion, luminescence; active compounds read high; factor 1 = untreated enzyme, 0 = blocked. activation factor at 5 µM. P11712. 1.4% of 96,000 active;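 active means activation factor of 2 or more for CYP2C9 at a 5 µM dose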;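 further: 0 = sulfaphenazole-blocked wells and 1 = vehicle-only wells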
PostGolgi ctrl = inhibits growth of the yeast control strain; inhibition, % at 10 µM; 5% of 98,000 active; efflux-deficient yeast background strain, growth absorbance A615, 16 h
CYP2C19 inh = blocks human cytochrome P450 2C19; inhibition, % at 5 µM; 21% of 96,000 active; CYP2C19 Supersomes, luciferin-H EGE luminescence, 30 min; P33261;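 active means CYP2C19 inhibition above a set limit at 5 µM in the primary screen, cut at about 50% in these data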;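 further: plate controls were negative control wells for no effect and 2.5 mM tranylcypromine positive control for full effect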
CYP2C19 activ = activators of human cytochrome P450 2C19; recombinant CYP2C19, luciferin-H EGE luminescence; active compounds read high; 0 = fully inhibited enzyme, 1 = untreated enzyme; activation factor at 5 µM; 96,000 tested, under 10 active; AID 1025; P33261;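 active means activation factor of at least 2 at 5 µM in the primary screen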;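 further: 0 = wells with 2.5 mM tranylcypromine and 1 = vehicle-only wells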
CYP2C9 inh = inhibitors of human CYP2C9; AID 777; CYP2C9 Supersomes, luciferin-H conversion, luminescence; P11712; inhibition, % at 5 µM; 20% of 96,000 active;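 active means blocking of liver enzyme CYP2C9 beyond about 50% at 5 µM, limit read from the data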
Numbers without * were called inactive; . = no result given. Unless noted, no stated cut-off is given here; in the data, active means inhibition above about 30%; inactive means the rest.

SMILES	PostGolgi yeast	CYP2C9 act	PostGolgi ctrl	CYP2C19 inh	CYP2C19 activ	CYP2C9 inh
Cn1c(SCC2CCCO2)nnc1-c1ccncc1 (centres undefined)	4	1.1	-4	66*	0.3	-7
O=S1(=O)C=C(Sc2nnc(-c3ccccc3)o2)c2ccccc21	88*	1.1	31*	-16	1.2	-10
CCCn1c(SCC(=O)NCc2ccccc2)nnc1-c1ccncc1	19	1	-11	16	0.8	2
CC(C)(CO)N=Cc1c(O)[nH]c2ccccc12	-2	1	2	4	1	4
CCN(CC)C(=O)CSc1nnc(-c2ccccc2)o1	2	0.8	12	28	0.7	22
N#C/C(=C\c1ccc(-c2cccc(Cl)c2)o1)C(=O)Nc1cccc2cccnc12	-5	1.3	3	-2	1	-26
Cc1cc(NC(=O)CSc2nnc(Cn3c(=O)sc4ccccc43)n2-c2ccccc2C)no1	5	.	2	.	.	.
CC(=O)N(CN1C(=O)c2ccccc2C1=O)c1cccc(C)c1	-6	0.7	3	97*	0	26
N#Cc1nc(-c2ccco2)oc1N1CCN(c2cccc(Cl)c2)CC1	-3	0.3	22	76*	0.2	69*
O=S(=O)(c1ccc(-c2csc(-c3cccnc3)n2)cc1)N1CCCCC1	-1	.	41*	.	.	.
C/C(Nc1ccc(F)cc1)=C(/C#N)C(N)=O	1	1.2	8	-18	1.2	-24
